Data reported in PubChem BioAssay (NCATS).
Inconclusive results are not listed. Entries that show only a call come without a potency. The source made the active and inactive calls. Unless noted, the call rests on the fitted dose curve.

Assays:
[1] = qHTS for Inhibitors of the Functional Ribonucleoprotein Complex (vRNP) of Lassa (LASV) Arenavirus: LASV Primary Screen - GLuc reporter signal (AID 1347082; calls by dose curve; tested in HEK293 reporter line; further: nearly all actives have a fitted effect of over 60% in size; further: potency means the concentration at half of the fitted maximal effect)
[2] = qHTS for Inhibitors of the Functional Ribonucleoprotein Complex (vRNP) of Lassa (LASV) Arenavirus: Viability assay - alamar blue signal for LASV Primary Screen (AID 1347083; calls by dose curve; tested in HEK293 reporter line; further: nearly all actives have a fitted effect of over 80% in size; further: potency means the concentration at half of the fitted maximal effect)
[3] = target: Nucleoprotein (Lymphocytic choriomeningitis virus (strain Armstrong)) (UniProt P09992); test: qHTS for Inhibitors of the Functional Ribonucleoprotein Complex (vRNP) of Lymphocytic Choriomeningitis Arenaviruses (LCMV): LCMV Primary Screen - GLuc reporter signal (AID 1347086); further: nearly all actives have a fitted effect of over 70% in size; further: potency means the concentration at half of the fitted maximal effect
[4] = target: Alpha-galactosidase (Coffea arabica) (UniProt Q42656); test: Counterscreen for Glucocerebrosidase Inhibitors: qHTS Assay for Coffee Bean alpha-Galactosidase at pH 5.9 (AID 998; active means well fitted curve in the direction sought with a large enough effect; an effect the other way counts as inactive or inconclusive)
Procedure, shortened: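 Enzyme 2 nM + cpd (0.7 nM–77 uM titration) + 4-MU-alpha-Gal 80 uM, pH 5.9 citrate/Tween-20, RT 20 min, NaOH/glycine stop pH 10, fluor 365/440. Normalized to no-enzyme and full-activity controls; Hill-fit AC50.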

[5] = Inducers of the Endoplasmic Reticulum Stress Response (ERSR) in human glioma: Validation (AID 504836; active means well fitted curve in the direction sought with a large enough effect; an effect the other way counts as inactive or inconclusive)
Procedure, shortened: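 Stably transfected U87-MG glioma cells carrying a GRP78-based luciferase sensor; 16 h compound incubation. Luminescence end-point read 10 min after Bright-Glo addition at room temperature.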

[6] = qHTS for Inhibitors of the Functional Ribonucleoprotein Complex (vRNP) of Lymphocytic Choriomeningitis Arenaviruses (LCMV): Viability assay - alamar blue signal for LCMV Primary Screen (AID 1347085; calls by dose curve; tested in HEK293 reporter line; further: nearly all actives have a fitted effect of over 80% in size)
[7] = Cytotoxicity counterscreen for inhibitors of SARS-CoV-2 cell entry (AID 1645845); further: nearly all actives have a fitted effect of over 50% in size; further: potency means the concentration at half of the fitted maximal effect
Procedure, shortened: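 Counterscreen run in the same HEK293-ACE2 line as the pseudotyped-particle entry assay, without particles. Viability after 48 h at 37 C was read as ATP luminescence, scaled between cell-containing and cell-free wells.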

[8] = Primary qHTS to identify inhibitors of SARS-CoV-2 cell entry (AID 1645846); conditions: activity change, negative = inhibition: at 57.1 µM (top of the series) unless noted; further: nearly all actives have a fitted effect of over 45% in size; further: potency means the concentration at half of the fitted maximal effect
Procedure, shortened: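 Luminescence readout (Bright-Glo luciferase) 48 h after pseudoparticle addition. HEK293-ACE2 cells, 1500/well; compound pre-incubation 1 h; Normalized to spike PP and bald PP.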

[9] = Primary qHTS for Huh7 cytotoxicity: counterscreen for inhibitors of MERS-S pseudotyped particle cell entry (AID 1479147); conditions: outcome: dose series up to 57.1 µM unless noted
[10] = Primary qHTS for inhibitors of MERS-S pseudo-typed particle cell entry (AID 1479149); further: nearly all actives have a fitted effect of over 60% in size
[11] = Primary qHTS for Vero E6 cytotoxicity: counterscreen for inhibitors of SARS-S pseudo-typed particle cell entry (AID 1479150); conditions: outcome: dose series up to 57.1 µM unless noted
[12] = target: Alpha-galactosidase (Coffea arabica) (UniProt Q42656); test: Counterscreen for Glucocerebrosidase Inhibitors: qHTS Assay for Coffee Bean alpha-Galactosidase at pH 4.5 (AID 957; active means well fitted curve in the direction sought with a large enough effect; an effect the other way counts as inactive or inconclusive)
Procedure, shortened: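 Quantitative HTS of compounds (0.7 nM to 77 uM) against coffee bean alpha-galactosidase at pH 4.5, measuring 4-methylumbelliferone fluorescence released from 80 uM substrate.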

[13] = Validation screen for inhibitors of Lassa infection (AID 463096)
[14] = VSVG counterscreen qHTS to identify inhibitors of SARS-CoV-2 cell entry (AID 1645847); further: potency means the concentration at half of the fitted maximal effect; nearly all actives have a fitted effect of over 65% in size
Procedure, shortened: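 HEK293-ACE2 cells (Expi293F stably expressing human ACE2) were pretreated with compound for 1 h at 37 °C, then infected with MLV-based VSV-G pseudotyped particles for 48 h. Luciferase luminescence was normalized to VSV-G PP and bald PP wells.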

[15] = Confirmatory qHTS to identify inhibitors of SARS-CoV-2 cell entry (AID 1645844); further: potency means the concentration at half of the fitted maximal effect; nearly all actives have a fitted effect of over 45% in size
Procedure, shortened: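 HEK293-ACE2, overnight seeding; cpd 1 h, 37C/5% CO2; + SARS-CoV-2-S MLV PP (Wuhan-Hu-1, ΔC19); 48 h; Bright-Glo luminescence. Data normalised to S PP and bald PP wells.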

[16] = qHTS profiling of the MIPE4 collection as inhibitors of Plasmodium falciparum (3D7) proliferation (AID 743344; call rule not given here); conditions: P. falciparum 3D7 in erythrocytes, SYBR Green DNA fluorescence, 72 h; at 28.5 µM (top of the series) unless noted
Procedure, shortened: (§1)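 Parasite DNA was quantified by SYBR Green I fluorescence (ex 485, em 535 nm) after overnight lysis in saponin/Triton buffer at room temperature. Cultures at 0.3% parasitemia and 2.5% hematocrit were first exposed to compound for 72 h at 37 C; signals were normalised to artemisinin (0.29 uM) and vehicle wells.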

[17] = qHTS profiling of the MIPE4 collection as inhibitors of Plasmodium falciparum (DD2) proliferation (AID 743345; call rule not given here); conditions: P. falciparum Dd2 in erythrocytes, SYBR Green DNA, 72 h; at 28.5 µM (top of the series) unless noted
Procedure, shortened: as §1

[18] = qHTS profiling of the MIPE4 collection as inhibitors of Plasmodium falciparum (DD2) proliferation (Rep 2) (AID 743346; call rule not given here); conditions: P. falciparum Dd2 in erythrocytes, SYBR Green DNA, 72 h; at 28.5 µM (top of the series) unless noted
Procedure, shortened: as §1

[19] = Primary qHTS for inhibitors of SARS-S pseudo-typed particle cell entry (AID 1479145); further: nearly all actives have a fitted effect of over 45% in size

Nucleoprotein (Lymphocytic choriomeningitis virus (strain Armstrong)), sequence (P09992 whole entry, looked up): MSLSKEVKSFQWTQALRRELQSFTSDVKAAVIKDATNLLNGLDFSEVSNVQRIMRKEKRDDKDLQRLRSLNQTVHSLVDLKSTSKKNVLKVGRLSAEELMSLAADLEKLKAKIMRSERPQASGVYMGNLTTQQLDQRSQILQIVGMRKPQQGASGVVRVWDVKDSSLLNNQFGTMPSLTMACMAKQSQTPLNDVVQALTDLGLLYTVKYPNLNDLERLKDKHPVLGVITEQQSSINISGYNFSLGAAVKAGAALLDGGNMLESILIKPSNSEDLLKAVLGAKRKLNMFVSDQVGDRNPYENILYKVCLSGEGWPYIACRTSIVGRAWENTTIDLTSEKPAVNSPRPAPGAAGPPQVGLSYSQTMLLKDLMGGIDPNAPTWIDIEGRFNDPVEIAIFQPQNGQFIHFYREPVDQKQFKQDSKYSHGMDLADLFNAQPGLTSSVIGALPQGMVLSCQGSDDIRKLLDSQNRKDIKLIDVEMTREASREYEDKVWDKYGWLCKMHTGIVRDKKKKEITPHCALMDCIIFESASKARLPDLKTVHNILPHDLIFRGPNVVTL
Alpha-galactosidase (Coffea arabica), sequence (Q42656 whole entry, looked up): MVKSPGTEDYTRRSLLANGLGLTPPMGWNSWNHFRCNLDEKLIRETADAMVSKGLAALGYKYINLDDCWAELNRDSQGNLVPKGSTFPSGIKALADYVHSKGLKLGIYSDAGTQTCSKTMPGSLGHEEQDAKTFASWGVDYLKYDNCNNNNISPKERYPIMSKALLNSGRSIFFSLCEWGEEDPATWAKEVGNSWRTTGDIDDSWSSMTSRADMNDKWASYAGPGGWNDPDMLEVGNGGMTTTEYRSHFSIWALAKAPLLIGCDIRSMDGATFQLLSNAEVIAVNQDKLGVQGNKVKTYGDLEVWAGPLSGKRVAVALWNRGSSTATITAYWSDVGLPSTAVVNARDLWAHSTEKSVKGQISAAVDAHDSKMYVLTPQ

## C=C(C)[C@@]12OC3(c4ccccc4)O[C@@H]1[C@@H]1[C@@H]4O[C@]4(CO)[C@@H](O)[C@]4(O)C(=O)C(C)=C[C@H]4[C@@]1(O3)[C@H](C)[C@H]2OC(=O)/C=C/C=C/c1ccccc1
[1]
  Potency: inactive
[2]
  Potency: inactive
[3]
  Potency: inactive

## NC[C@@H]1O[C@H](C23CC4CC(CC(C4)C2)C3)Cc2c1ccc(O)c2O
[4]
  outcome: inactive
[5]
  outcome: inactive
[1]
  Potency: inactive
[2]
  Potency: inactive
[6]
  Potency: inactive

## O=C(Nc1ccc(Oc2ccnc3[nH]ccc23)c(F)c1)c1cccn(-c2ccc(F)cc2)c1=O
[1]
  Potency: inactive
[2]
  Potency: inactive
[7]
  Potency: inactive
[8]
  activity change, negative = inhibition: -21.9%

## CCc1ccc(C(=O)Nc2cc(CN3CCN(C)CC3)cc(C(F)(F)F)c2)cc1C#Cc1cnc2ccnn2c1
[1]
  Potency: inactive
[2]
  Potency: 21.7 µM (active)
[7]
  Potency: 31.6 µM (active)
[8]
  Potency: 22.4 µM (active)

## O=C(CCCCCCNC(=O)c1cnc(N(c2ccccc2)c2ccccc2)nc1)NO
[1]
  Potency: inactive
[2]
  Potency: 30.6 µM (active)
[3]
  Potency: inactive
[8]
  Potency: inactive

## COc1cc(O)c2c(c1)C1OC1C[C@H](O)[C@H](O)C(=O)C=CC[C@H](C)OC2=O (some centres not stated)
[1]
  Potency: 34.3 µM (active)
[2]
  Potency: 38.5 µM (active)
[3]
  Potency: 34.3 µM (active)
[8]
  Potency: 35.5 µM (active)

## CC(C)c1cc(-c2n[nH]c(=O)n2-c2ccc3c(ccn3C)c2)c(O)cc1O
[1]
  Potency: 0.385 µM (active)
[2]
  Potency: 0.243 µM (active)
[3]
  Potency: 0.306 µM (active)
[8]
  activity change, negative = inhibition: -96%

## OC[C@H]1O[C@@H](n2cnc3c(NC4CCCC4)ncnc32)[C@H](O)[C@@H]1O
[5]
  outcome: inactive
[1]
  Potency: inactive
[2]
  Potency: inactive
[3]
  Potency: inactive

## Cc1ccc2nc(NC(=O)CSc3nc4c(c(=O)n3-c3ccccc3)SCC4)sc2c1
[1]
  Potency: 19.3 µM (active)
[2]
  Potency: 17.2 µM (active)
[3]
  Potency: 8.63 µM (active)
[7]
  Potency: inactive
[8]
  activity change, negative = inhibition: -16.9%

## CCc1ccc(OCc2ccccc2C(=O)Nc2ccc3nc(C)cc(N)c3c2)cc1
[1]
  Potency: 12.2 µM (active)
[2]
  Potency: 21.7 µM (active)
[7]
  Potency: 15.8 µM (active)
[8]
  Potency: 10 µM (active)

## C[S+](C)CCC(N)C(=O)O (configuration not stated)
[1]
  Potency: inactive
[2]
  Potency: inactive
[9]
  outcome: inactive
[10]
  Potency: inactive
[11]
  outcome: inactive
[7]
  Potency: inactive
[8]
  activity change, negative = inhibition: -29.8%

## CC(C)C[C@H](CC(=O)O)C(=O)N[C@@H](Cc1c[nH]c2ccccc12)C(=O)N[C@@H](C)c1ccccc1
[1]
  Potency: inactive
[2]
  Potency: inactive
[3]
  Potency: inactive
[7]
  Potency: inactive
[8]
  activity change, negative = inhibition: -6.02%

## O=c1[nH]c2cc(Cl)c(Cl)cc2[nH]c1=O
[12]
  outcome: inactive
[4]
  outcome: inactive
[13]
  Potency: inactive
[5]
  outcome: inactive
[1]
  Potency: inactive
[2]
  Potency: inactive
[3]
  Potency: inactive

## COc1cc2c(cc1-c1c(C)noc1C)ncc1[nH]c(=O)n([C@H](C)c3ccccn3)c12
[1]
  Potency: 13.7 µM (active)
[2]
  Potency: 17.2 µM (active)
[3]
  Potency: 9.68 µM (active)
[7]
  Potency: inactive
[8]
  activity change, negative = inhibition: -29%

## O=C1NC(O)CCN1[C@@H]1O[C@H](CO)[C@H](O)[C@H]1O (some centres not stated)
[1]
  Potency: inactive
[2]
  Potency: inactive
[7]
  Potency: inactive
[8]
  activity change, negative = inhibition: -26.7%

## O=C(O)CCCCCC(=O)NN=C1CCCC1
[1]
  Potency: inactive
[2]
  Potency: inactive
[7]
  Potency: inactive
[8]
  activity change, negative = inhibition: -16.8%

## O=C1NC(=O)C(c2cnc3ccccn23)=C1c1cn2c3c(cccc13)CN(C(=O)N1CCOCC1)CC2
[1]
  Potency: inactive
[2]
  Potency: 6.85 µM (active)
[3]
  Potency: inactive
[7]
  Potency: inactive
[14]
  Potency: 0.215 µM (active)

## COc1ccc(Nc2cc(-c3cnc(N)nc3)nc(N3CCOCC3)n2)cn1
[1]
  Potency: 12.2 µM (active)
[2]
  Potency: 3.85 µM (active)
[15]
  Potency: 0.341 µM (active)
[14]
  Potency: 1.08 µM (active)

## CCNc1cc(NC2CCC(O)CC2)nc(Nc2ccc3c(ccn3Cc3ccccc3)c2)n1 (configuration not stated)
[1]
  Potency: inactive
[2]
  Potency: inactive
[7]
  Potency: inactive

## Cn1cc(C[C@@H](N)C(=O)O)c2ccccc21
[1]
  Potency: inactive
[2]
  Potency: inactive
[7]
  outcome: inactive [at 11.3 µM]
[8]
  activity change, negative = inhibition: -6.52% [at 11.3 µM]

## N=c1ccn2c(n1)O[C@H]1[C@H](O)[C@@H](CO)O[C@H]12
[5]
  outcome: inactive
[1]
  Potency: inactive
[2]
  Potency: inactive
[3]
  Potency: inactive

## Oc1ccc(-c2ccc(-c3cc(Nc4cccc(CNC5CC5)c4)n[nH]3)cc2)c(O)c1
[1]
  Potency: 24.3 µM (active)
[2]
  Potency: 3.06 µM (active)
[3]
  Potency: 12.2 µM (active)
[8]
  Potency: 10 µM (active)

## C=CCn1c(=O)c2c(nc(-c3ccc(S(=O)(=O)O)cc3)n2C)n(C)c1=O
[12]
  outcome: inactive
[4]
  outcome: inactive
[13]
  Potency: inactive
[5]
  outcome: inactive
[1]
  Potency: inactive
[2]
  Potency: inactive
[3]
  Potency: inactive

## Cc1ccc2nc(NCCN)c3ncc(C)n3c2c1
[1]
  Potency: 17.2 µM (active)
[2]
  Potency: 19.3 µM (active)
[15]
  Potency: 19.2 µM (active)
[14]
  Potency: 13.6 µM (active)

## CN1N=C(N)c2cn([C@@H]3O[C@H](COP(=O)(O)O)[C@@H](O)[C@@H]3O)c3ncnc1c23
[1]
  Potency: inactive
[2]
  Potency: 34.3 µM (active)
[3]
  Potency: inactive
[8]
  activity change, negative = inhibition: -94.7%

## CC(C)C(C)C=CC(C)C1CCC2C3=CC=C4CC(O)CCC4(C)C3CCC21C (configuration not stated)
[16]
  parasite growth, % of DMSO control: 96.2%
[1]
  Potency: 27.3 µM (active)
[2]
  Potency: 38.5 µM (active)
[3]
  Potency: 7.69 µM (active)
[7]
  Potency: inactive
[8]
  Potency: inactive

## COc1cc(C(=O)N2CCC(N3CCN(C)CC3)CC2)ccc1Nc1ncc2c(n1)N(C)c1ccccc1C(=O)N2C
[1]
  Potency: inactive
[2]
  Potency: 17.2 µM (active)
[3]
  Potency: 10.9 µM (active)
[8]
  Potency: 31.6 µM (active)

## C[C@H](CCC(=O)O)[C@H]1CC[C@H]2[C@H]3[C@@H](CC[C@]12C)[C@@]1(C)CC[C@@H](O)C[C@H]1C[C@@H]3O
[16]
  parasite growth, % of DMSO control: 8.82%
[17]
  parasite growth remaining, % of DMSO control (lower = more inhibition): 12.3%
[18]
  parasite growth, % of control (lower = inhibition): 16.6%
[1]
  Potency: inactive
[2]
  Potency: inactive
[19]
  Potency: inactive
[9]
  outcome: inactive
[10]
  Potency: inactive
[11]
  outcome: inactive
[7]
  Potency: inactive
